Source: PubChem BioAssay AID425 (Sanford-Burnham Center for Chemical Genomics, 2006)
“And” between values parts separate entries of the source, which are not always exact repeats. Equal values may be shown once. Among all 110,000 compounds or so, about 190 (0.17%) were called active. This is one part of a sample in which actives are shown more often than they occur. Cut-off read from the data, not from the text of the source: active = inhibition above about 50%; inactive = the rest. Potency and affinity values are given separately. More than one record can exist for a structure, and the calls need not agree.

target: Dual specificity protein phosphatase 6 (Rattus norvegicus) (UniProt Q64346); assay: inhibition of rat DUSP6 enzyme activity – biochemical, in vitro, primary screen (AID 425); details: recombinant MKP-3 phosphatase activity, fluorescence; at 20 µM; stronger effect = higher value;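 note: plate controls were vehicle for no effect and reference inhibitor for full effect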
Sequence (Q64346 whole entry, looked up): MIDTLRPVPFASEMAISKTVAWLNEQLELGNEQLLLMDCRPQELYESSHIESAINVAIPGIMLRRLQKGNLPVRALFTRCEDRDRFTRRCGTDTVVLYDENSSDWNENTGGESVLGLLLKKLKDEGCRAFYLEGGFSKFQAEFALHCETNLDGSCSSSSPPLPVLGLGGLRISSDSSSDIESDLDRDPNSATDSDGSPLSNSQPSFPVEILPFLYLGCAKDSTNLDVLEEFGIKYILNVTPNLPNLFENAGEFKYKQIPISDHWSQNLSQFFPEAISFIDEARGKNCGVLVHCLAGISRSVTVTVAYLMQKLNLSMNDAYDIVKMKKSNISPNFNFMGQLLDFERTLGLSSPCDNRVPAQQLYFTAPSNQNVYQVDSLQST

inhibition, active:
O=C1C=Cc2ccccc2/C1=N/Oc1ccc2noc3c2c1C(=O)c1ccccc1-3 65.3%, COc1ccc(S(=O)(=O)/N=C2\C=C(Br)C(=O)c3ccccc32)cc1 97.9%, CN(C)CCCNC(=O)c1ccc2sc3cc(=O)c(N)cc-3nc2c1 84.1%, Cc1cccc(C=Nc2ccc(O)cc2)c1 118%, O=[N+]([O-])c1ccc(C=NC23CN4CN(CN(C4)C2)C3)s1 94.6%, O=C1NC(=O)/C(=C/c2ccccc2[N+](=O)[O-])S1 79.4%, CC(=O)C(C(C)=O)C1=CC(=O)C(=O)c2ccccc21 91.6%, COC(=O)c1c2nc3ccccc3sc-2cc(=O)c1N 122%, CC(=O)Nc1ccc(S(=O)(=O)/N=C2\C=CC(=O)c3ccccc32)cc1 111%

inhibition, 85.4% (active) and -2.3% (inactive):
Cc1ccc(C)n1Cc1ccc(C(=O)O)cc1

inhibition, inactive:
CCc1nnc(NC(=O)C2CC(=O)N(c3ccc(C)cc3)C2)s1 (stereo not drawn) -9.9%, COc1ccc(C2NC(=S)NC(C)=C2C(=O)Nc2ccccc2)c(OC)c1 (stereo not drawn) 1.7%, Cc1ccc(S(=O)(=O)/N=C2/C=C(S(=O)(=O)c3ccc(C)cc3)C(=O)c3ccccc32)cc1 20.6%, O=C1NC(=O)N(c2ccccc2F)C(=O)/C1=C/c1ccc(I)o1 12.9%, Cc1ccc(S(=O)(=O)Cc2ccc(C(=O)N3CCN(c4ccc(F)cc4)CC3)o2)cc1 -8.1%, O=C(/C=C/c1ccco1)Nc1ccc(Cl)c(Cl)c1 10.7%, COc1ccccc1N1C(=O)C2C3C=CC(O3)C2C1=O (stereo not drawn) -2.7%, CCCCCC1NC(=O)NC1CCCCCC(=O)O (stereo not drawn) -4.9%, Cc1ccc(-c2nc(NC(=O)CSc3nnc(C)s3)ns2)cc1 6.1%, O=c1[nH]c2c(n(C3CCCCC3)c1=O)CCC2 -11.2%, CCCC(C)NS(=O)(=O)c1ccc(C)cc1 (stereo not drawn) -0.1%, CCOc1ccccc1NC(=O)c1c(NC(=O)c2cccc(F)c2)sc2c1CCC(C)C2 (stereo not drawn) 3.6%, Cc1cc(NC(=O)CSc2ccc(-c3nc4cc(C)c(C)cc4[nH]3)cn2)no1 0.6%, O=C1NC(=O)/C(=C\c2ccc(-c3ccc(C(=O)O)cc3)o2)S1 2.5%, CCn1cc(C(C)NC(=O)COc2ccc(Cl)cc2C)c(C)n1 (stereo not drawn) -4%, COc1ccc(/C=N/Nc2nnc(-c3ccccc3)c(-c3ccccc3)n2)cc1 0.6%, COc1ccc(C(=O)NCCn2ccc3ccccc32)cc1OC -4.9%, O=C(NCC1CCCO1)c1cnn2c1NC(c1ccco1)CC2C(F)(F)F (stereo not drawn) -1.8%, CCc1nn(CC(=O)NCCCN(CC)Cc2ccccc2)c(=O)c2cc3sccc3n12 2%, Cc1ccc(C)c(S(=O)(=O)NCc2cccnc2)c1 -4.3%, CC(=O)N(C1=C(Cl)C(=O)c2ccccc2C1=O)c1ccc(Cl)cc1 13.9%, Oc1[nH]c2ccccc2c1N=Nc1nc(-c2ccccc2)c2cc(Br)ccc2n1 12%, CC(C(=O)NCc1ccccn1)N1C(=O)c2ccccc2C1=O (stereo not drawn) -2.2%, O=C(Nc1ncc(Cc2ccc(Cl)c(Cl)c2)s1)c1ccccc1Cl 3.9%, O=C(O)c1ccc(-n2c(=O)c3ccccc3c3ccccc3c2=O)cc1 1.5%, CC(C)(C)C(=O)/C=C(\N)c1ccccn1 -3.7%, O=[N+]([O-])c1cccc2c1NC(c1ccc(F)cc1)C1CC=CC21 (stereo not drawn) -0.5%, Cc1ccc(-c2nc(NC(=O)CSc3nnnn3-c3ccccc3)ns2)cc1 2.1%, Cc1cc(NC(=O)c2nn3c(c2Cl)NC(c2ccc(Br)cc2)CC3C(F)(F)F)no1 (stereo not drawn) -0.7%, Cc1ccccc1-n1c(O)c(C=C2C=CC=N2)c(=O)[nH]c1=S 45.4%, C/C(O)=C\C(N)=N/c1nc(C)cc(C)n1 2.7%, C=CCOc1ccc(/C=C2\C(=O)NC(C)=C2C(=O)OC)cc1OC 3%, Cc1c(NS(=O)(=O)c2ccc3c(c2)CCN3C(=O)C2CC2)c(=O)n(-c2ccccc2)n1C -3.7%, CC1=C/C(=N\OC2=C(O/N=C3/C=CC(=O)C(C)=C3)C(=O)c3ccccc3C2=O)C=CC1=O 42.8%, COc1ccc(C(=O)c2no[n+]([O-])c2C(=O)c2ccc(OC)cc2)cc1 -8.8%, O=S(=O)(c1cc(Cl)cc(Cl)c1O)c1cc(Cl)cc(Cl)c1O -3.1%, Cc1cccc(-c2nnc(SCc3nc4ccccc4[nH]3)n2Cc2ccco2)c1 -6.8%, Cn1c(/N=C/c2c(O)ccc3ccccc23)nc2ccccc21 -12.4%, O=C1NC(=O)N(c2ccc(Cl)cc2)C(=O)/C1=C/c1ccc(I)o1 23.6%, O=C1NC(=Nc2ccc(Br)cc2)S/C1=C\c1ccccc1[N+](=O)[O-] 1.9%, Cc1ccc(C)c(Nc2nc3c(s2)CCCC3)c1 -4%, COc1cccc(-c2cc(C(=O)NC(C)c3ccccc3)c3ccccc3n2)c1 (stereo not drawn) 2.7%, O=C(NN=C(C1CC1)C1CC1)c1cc2ccccc2cc1O 1.9%, Cc1ccc(-n2c3c(cc(C(=O)NCCCN4CCOCC4)c2=O)C(=O)CC(C)(C)C3)cc1 -7.6%, COc1ccc(Cc2nnc(SCC(=O)N3CCN(c4ccccc4)CC3)o2)cc1 -9.3%, O=C(Nc1cccc2c1CCCC2)c1ccco1 -7%, O=C1C(N2CCOCC2)=C/C(=N\S(=O)(=O)c2ccc(Cl)cc2)c2ccccc21 5.9%, CC(=O)c1ccc(NC(=O)c2ccc3c(c2)OCCO3)cc1 -4.6%, O=C(O)C1Nc2c(C(=O)N3CCCC3)cccc2C2C=CCC12 (stereo not drawn) 5%, CC(=O)NN1C(=O)/C(=C\c2ccc(O)c([N+](=O)[O-])c2)SC1=S 1.4%, O=C(CSc1nc(O)c(Cc2ccccc2)c(=O)n1-c1ccccc1)N1CCOCC1 3%, CCOc1ccc2nc(Nc3nc(O)c(C)c(=O)[nH]3)nc(C)c2c1 0.7%, CN1C(=O)/C(=C\c2cc(Br)ccc2OCc2ccccc2)SC1=S 2.6%
